# Laboratory results published in the OligoGym collection.
# Target: SOHLH2
# Experiment: pooled miR-30 sensor sort-seq; sequence = guide strand
# Conditions: shRNA
# Note: reference of the scale not given here.
row,Sequence,sensor-assay potency score (higher = more potent)
1,TTGATGGAACTCTCACAGCTTC,-0.632
2,TATCGTGTCTACATGGATCTTC,0.657
3,TAGATTGTCAAACTGCGCCCAG,-0.465
4,TATGTTTGCAAATAGTTTCTGT,0.299
5,TAAGATGTCTATTTTTGCCTGG,0.389
6,TATATTTCACATAATCAACTGT,0.64

# Target: SORCS2
# Experiment: as above
# Conditions: shRNA
row,Sequence,sensor-assay potency score (higher = more potent)
1,TATTCCTATAGACTTACACTAA,-0.686
2,TAGAAATTGTCGATGACGGTGG,0.449
3,TTCTTTATATTCCACCAGCTGT,-1.25
4,TAGACTTACACTAACATCCCTG,0.646
5,TTACTCAACAAGGAGCGGGTGC,-0.482
6,TAGAGCTTGCTCTCCTTTGTGT,0.276
7,TTGAGGACAACTTGTAGGGTGG,-0.426
8,TTTCCTTTTGAACTTGTAGAGG,-1.02
9,TTCTTCTTTATATTCCACCAGC,-0.916
10,TTTTACTCAACAAGGAGCGGGT,-0.478
11,TTTGGTCACTCGCTCTTGCAGA,-0.75
12,AAAGAAGATGTAATCGTCCTGC,0.216

# Target: SOX21
# Experiment: as above
# Conditions: shRNA
row,Sequence,sensor-assay potency score (higher = more potent)
1,TAGTAGTTTGTTGTTGTTGTTT,-0.802
2,TTAACTTTGATATTCGCTCAAA,-0.537
3,TTCTATGTACATACAAACCGGG,-0.494
4,TTGAGTCTAAAGTCGACTCAAA,-1.13
5,ATGAACAGAGTGATAGTCGGAT,0.0793
6,TAATCTTCGATAAAATTGCGAT,-0.606
7,TTAATCTTCGATAAAATTGCGA,-0.173
8,TTTGAGTCTAAAGTCGACTCAA,0.154
9,TAAATTAGAAGGTCACACTAGA,0.55
10,TCTATGTACATACAAACCGGGC,-1.15
11,TTAAATTAGAAGGTCACACTAG,0.0223

# Target: SPAM1
# Experiment: as above
# Conditions: shRNA
row,Sequence,sensor-assay potency score (higher = more potent)
1,TTGAATAGCAAAATTATCTGGG,0.668
2,TTGAGGTTCTTCTGTCTCCATG,-1.06
3,TAACAATGAACATTGTGGCAGA,-0.131
4,TTTCATTCCACAACCAGCTGAG,0.0511
5,TATTGTAACACCTTGCCCGGTG,-0.194
6,TAATTGTCTAGGAGCAAGCAAG,-1.53
7,TTTATTTCTACATTGAAGCAAC,-0.796
8,TTTCCTTATACACACTCCTTGC,-0.862
9,TCTATCTTTGTAACTTGCCTTC,-0.492
10,TTTTCCTTATACACACTCCTTG,-0.634
11,ATACTAACAATGAACATTGTGG,-0.0586
